Hits are enriched below; roughly 2.8% of the tested compounds scored in any of these assays.
GLS inhibitor – qHTS for Inhibitors of Glutaminase (GLS); GLS enzymatic activity, qHTS titration; AID 624170, 2012; 410,000 compounds, 0.21% hits; Potency, µM (series often up to 45.5 µM), most hits filed as inhibitors
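Human kidney-isoform GLS in 45 mM KH2PO4 pH 8.2, 0.02% Tween-20, with compound, started with 1mM L-Glutamine (added stock). Glutamate oxidase/HRP/Amplex red coupled fluorescence read at start and after 30 min at RT.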
GLP1R inv ag – qHTS of GLP-1 Receptor Inverse Agonists (Inhibition Mode); Potency, µM (series often up to 38.3 µM), most hits filed as inhibitors; HEK293 GLP-1R CRE-luciferase, luminescence, 24 h; GLP-1R form is constitutively active; Glucagon-like peptide 1 receptor (Homo sapiens), P43220; 410,000 compounds, 1.6% hits; further: nearly all actives have a fitted effect of over 55% in size
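Constitutively active GLP-1R drives a cAMP-responsive luciferase in stably transfected HEK293 cells; test compounds are added after overnight (12 h) attachment and left 24 hr, and signal loss in luminescence marks inhibition.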
KCNH2 3.1 inh – qHTS for Inhibitors of KCHN2 3.1: Mutant qHTS | Potassium voltage-gated channel subfamily H member 2, brain isoform KCNH2 3.1 (human) | activity change, % (tested at about 1.8 µM) | U2OS KCNH2 3.1, thallium flux FluxOr; stronger effect = lower value | 340,000 compounds, 0.95% hits;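 active means maximum activity change below -70%; inconclusive means maximum activity change from -70% to -50%; inactive means maximum activity change above -50%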;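 further: thallium influx rate constant from kinetic fluorescence after stimulation buffer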
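Kinetic fluorescence (2 min after stimulation buffer) measures Tl+ influx through KCNH2 3.1 expressed by viral transduction in U2OS cells; the rate constant is normalized against DMSO controls serving as positive and negative references.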
GLP1R cytotox – qHTS of GLP-1 Receptor Inverse Agonists: Cytotox Screen. HEK293 cAMP-luciferase reporter cells, luminescence, 24 h. AID 624418, 2012. 410,000 compounds, 0.13% hits. Potency, µM (highest dose often 38.3 µM), actives largely listed as inhibitors;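 further: loss of luciferase light is scored as toxicity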
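A 23 nL compound transfer followed 12 hours of cell culture at 37 deg C; exposure then lasted 24 hr. Luciferase assay detection reagent was dispensed and plates read for luminescence after a 12 min room-temperature wait.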
hERG WT inh – qHTS for Inhibitors of KCHN2 3.1: Wildtype qHTS | Voltage-gated inwardly rectifying potassium channel KCNH2 (Homo sapiens), Q12809 | U2OS, BacMam KCNH2, thallium flux FluxOr; stronger effect = lower value | activity change, % at 1.84 µM | 340,000 compounds, 0.37% hits | AID 720551, 2013;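 active means maximum activity change below -70%; inconclusive means maximum activity change between -70% and -50%; inactive means maximum activity change above -50%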
Target sequence (Q12809 whole entry, looked up): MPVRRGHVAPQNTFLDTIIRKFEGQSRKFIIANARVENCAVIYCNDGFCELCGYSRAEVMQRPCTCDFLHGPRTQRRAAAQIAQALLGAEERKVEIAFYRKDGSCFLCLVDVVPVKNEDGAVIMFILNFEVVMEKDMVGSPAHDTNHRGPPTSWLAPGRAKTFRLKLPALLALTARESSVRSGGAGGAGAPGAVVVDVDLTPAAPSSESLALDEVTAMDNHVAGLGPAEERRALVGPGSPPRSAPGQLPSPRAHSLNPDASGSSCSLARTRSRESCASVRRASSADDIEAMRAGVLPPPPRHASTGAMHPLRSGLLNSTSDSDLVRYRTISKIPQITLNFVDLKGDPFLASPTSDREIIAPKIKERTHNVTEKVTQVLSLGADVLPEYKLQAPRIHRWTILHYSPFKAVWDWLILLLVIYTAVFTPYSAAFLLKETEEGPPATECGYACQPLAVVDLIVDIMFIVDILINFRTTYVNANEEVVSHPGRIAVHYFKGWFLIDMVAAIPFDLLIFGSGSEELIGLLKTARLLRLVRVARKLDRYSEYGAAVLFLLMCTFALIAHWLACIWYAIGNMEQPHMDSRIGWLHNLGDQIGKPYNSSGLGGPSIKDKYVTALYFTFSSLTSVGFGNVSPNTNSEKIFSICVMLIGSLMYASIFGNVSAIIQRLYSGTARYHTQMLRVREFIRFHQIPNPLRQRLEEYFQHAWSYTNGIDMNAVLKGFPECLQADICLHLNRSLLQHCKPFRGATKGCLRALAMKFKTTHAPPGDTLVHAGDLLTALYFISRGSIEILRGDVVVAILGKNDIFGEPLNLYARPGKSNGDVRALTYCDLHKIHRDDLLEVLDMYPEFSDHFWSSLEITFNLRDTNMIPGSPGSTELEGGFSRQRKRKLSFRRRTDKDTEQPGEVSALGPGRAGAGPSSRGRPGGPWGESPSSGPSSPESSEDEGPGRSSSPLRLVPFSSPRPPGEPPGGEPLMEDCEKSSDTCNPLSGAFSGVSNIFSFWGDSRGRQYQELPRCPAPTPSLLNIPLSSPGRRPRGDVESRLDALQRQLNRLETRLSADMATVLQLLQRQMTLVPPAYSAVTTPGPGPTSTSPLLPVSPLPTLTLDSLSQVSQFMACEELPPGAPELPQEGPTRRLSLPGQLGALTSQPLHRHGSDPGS
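U2OS cells were transduced with wild-type KCNH2 virus (2.03 x 10^8 / mL) for 4 h at room temperature, then cultured overnight at 37 C. Thallium flux was read with FluxOr dye. Rate constants were normalized to DMSO controls.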
GLP-1R agonist – qHTS of GLP-1 Receptor Agonists. Glucagon-like peptide 1 receptor (Homo sapiens), P43220. HEK293 GLP-1R CRE-luciferase, luminescence, 4-6 h; cells express a hypersensitive GLP-1R form. Potency, µM (series often up to 45.6 µM), hits mostly activators. 380,000 compounds, 0.007% hits. AID 624172, 2012
Hits are given with their value; - = inactive; ? = inconclusive; . = no result given; [ ] = another dose, or the depositor's remark. Unless noted, the call rests on the fitted dose curve; in most records, active means well fitted curve in the direction sought with a large enough effect; inconclusive means small, poorly fitted or top-dose-only effect, or another doubt; inactive means no such curve, though single readings can be large; an effect the other way counts as inactive or inconclusive.

SMILES	GLS inhibitor	GLP1R inv ag	KCNH2 3.1 inh	GLP1R cytotox	hERG WT inh	GLP-1R agonist
Cc1c(C(=O)N(C)C2CCCCC2)sc2ncnc(N3CCN(c4ccccc4F)CC3)c12	-	12.6µM	-	-	-	-
Cc1ccccc1NC(=O)COC(=O)C1C2CC3OC(=O)C1C3C2 (configuration not stated)	-	-	-	-	-254	-
O=C(NCCSCc1ccc(Cl)cc1Cl)c1ccc(CN2CCOCC2)cc1	-	10µM	-	-	-	-
COc1ccc(NC(=O)Nc2cc(C)ccc2OC)cc1	-	?	-	-	-	-
O=C(CCCn1c(=O)c2sccc2n(Cc2c(F)cccc2Cl)c1=O)NCc1ccccc1	-	-	.	-	.	.
CC(C)c1ccc(Nc2ncnc3onc(-c4ccc(F)cc4)c23)cc1	-	?	.	-	.	.
Cc1cc(C)nc(NN2C(=O)/C(=C/c3ccccc3)SC2=S)n1	-	-	-	-	-	-
Cc1ccc2sc(-c3ccc(N)cc3)nc2c1	-	?	.	-	.	.
O=C(Nc1cccc(-n2cnnn2)c1)c1ccoc1COc1ccc(Cl)cc1	-	?	-74	-	?	-
O=C(NCc1cccs1)C1Cc2c(-c3ccc(Cl)cc3)ccnc2O1 (configuration not stated)	-	?	.	?	.	-
CC1(C)SC2C(NC(=O)C(c3ccccc3)S(=O)(=O)O)C(=O)N2C1C(=O)O (configuration not stated)	-	.	.	.	.	-
Cc1cc(Nc2ccc(Cl)cc2)nc(NCc2ccccc2)n1	-	11µM	-78	?	-	?
NC(=O)c1ccsc1NC(=O)C1CCCN1S(=O)(=O)c1ccc(Cl)cc1 (configuration not stated)	-	-	-	-	-	-
COC(=O)c1ccc(NC(=O)CSC2=Nc3ccccc3C3CC=NN23)cc1 (configuration not stated)	14µM	-	-	-	-	-
CCCCC(=O)NC(c1ccccc1Cl)c1ccc2cccnc2c1O (configuration not stated)	-	?	-97	?	-	-
Cc1nc2ncnn2c(N2CCN(C(c3ccccc3)c3ccccc3)CC2)c1C	-	-	-	-	-	-
CC(C)CCNC(=O)C1CCN(C(=O)c2cc3sccc3n2Cc2ccc(Cl)cc2)CC1	-	-	.	-	.	.
COc1cccc(C(C)(O)c2nc(-c3ccc(Cl)cc3)cs2)c1 (configuration not stated)	-	?	.	-	.	-
COc1ccc(-c2nc3cc(C(C)C)ccc3o2)cc1NC(=O)COc1ccc(C)cc1C	-	-	.	-	.	.
O=C(COCc1cc(-c2cccs2)on1)NCc1ccc(Cl)cc1	-	-	.	-	.	.
O=C(Cc1ccc(Br)cc1)Nc1cccc(S(=O)(=O)N2CCCCC2)c1	-	10µM	-	-	-	-
O=C(NCc1ccco1)/C(=C/c1ccc(Cl)cc1)NC(=O)c1ccco1	-	-	-	-	-	-
CCCCCCCCn1c(=O)c(C(=O)OC)c(N)c2ccccc21	-	?	-	-	-	-
CC(NC(=O)NC12CC3CC(CC(C3)C1)C2)c1ccc2c(c1)OCO2 (configuration not stated)	-	11µM	-	-	-	-
COCc1c(C(=O)N2CCN(c3ccccc3C)CC2)oc2ccccc12	-	?	-	-	-	-
SMILES	GLS inhibitor	GLP1R inv ag	KCNH2 3.1 inh	GLP1R cytotox	hERG WT inh	GLP-1R agonist
Oc1cccc(C2c3[nH]c4ccccc4c3CCN2Cc2ccc3c(c2)CCO3)c1 (configuration not stated)	-	2.8µM	-	?	-	-
Cc1cc([N+](=O)[O-])ccc1NC(=O)CN1CCN(Cc2ccccc2)CC1	-	-	-81	-	-	-
COc1ccc(CN2C[C@H]3CCCN3c3cc(Br)ccc3S2(=O)=O)cc1	-	0.89µM	-	-	-	-
COc1ccc(N2C(=O)c3ccc(C(=O)Nc4cc(OC)ccc4OC)cc3C2=O)cc1	-	-	-96	-	-	-
Cc1c(C(=O)N2CCN(c3ccc(F)cc3)CC2)sc2ncnc(N3CCN(c4ccccn4)CC3)c12	-	?	-76.2	?	-	-
Cc1ccc(NNC(=O)c2cc(C(C)(C)C)nn2Cc2ccccc2)cc1	?	3.2µM	-	-	-	-
Cc1cc(C)n2ncc(C(=O)NCc3ccccc3)c2n1	?	-	-87	-	-	?
CCC(=O)Nc1cccc(SC)c1	-	-	-83	-	-	-
Cc1cccc(NC(=S)NNc2cccc(Cl)c2)c1	-	10µM	-	-	-	-
O=C(Cc1ccc(Cl)cc1)Nc1cccc(S(=O)(=O)N2CCCCC2)c1	-	?	-	-	-	-
CC(C)NC(=O)c1ccc(-n2c(-c3ccccc3)cc3c2CCCCC3)cc1	-	-	.	-	.	.
O=C(Cn1cc(/C=N/NC(=O)c2cccc3ccccc23)c2ccccc21)Nc1ccc(F)cc1	-	1.6µM	-	-	-	-
CCOC(=O)CNC(=O)N(C)[C@H]1C[C@H]2c3[nH]c4ccccc4c3CCN2C(=O)[C@H]1[C@H](C)O	-	-	.	-	.	-
Oc1ccc(Br)cc1CNc1cnc2ccccc2c1	-	11µM	-	-	-	-
Cc1cc(C)c(S(=O)(=O)c2cccc(Cl)c2)c(Cl)n1	-	-[7.66 µM]	-	-[7.66 µM]	-	-
O=C(Cn1c(-c2cccs2)cc2cc(Cl)ccc21)N1CCCCC1	-	?	.	-	.	.
O=C(c1ccccc1)c1ccc(OCC(O)CN2CCN(Cc3ccccc3)CC2)cc1 (configuration not stated)	-	-	-85	-	-	-
COC(=O)c1cc2oc3ccccc3c2n1Cc1ccc(C)cc1	-	-	.	-	.	.
COc1cccc(C(=O)N2CCc3c([nH]c4ccccc34)C2c2ccc(SC)cc2)c1 (configuration not stated)	-	7.9µM	.	-	.	.
O=C(CSc1nnc(SCc2ccc(Cl)cc2)s1)N/N=C/c1c[nH]c2ccccc12	-	?	-	?	-	-
CC(C)(c1ccccc1)c1ccc(OCC(O)CNC2CCN(Cc3ccccc3)CC2)cc1 (configuration not stated)	-	1.8µM	-	?	-	-
O=C(Cn1c(SCc2cccc(F)c2)nc2cccnc21)Nc1ccc(F)c(Cl)c1	-	?	.	-	.	.
